From PubChem BioAssay (NCI) come the findings set out here.

Values joined by “and” are separate entries in the source; they are usually repeats but may differ in a detail not shown here. Equal entries are not always repeated. This is part of a sample that, as a whole, favours compounds with a hit. Of some 79,000 tested, about 15% had one in any assay. Values without a mark were called inactive. Active and inactive are the calls of the source. Rule as the data show it: active = growth inhibition above about 70%; inactive = the rest.

A short description of the assay: NCI Yeast Anticancer Drug Screen. Data for the sgs1 mgt1 strain (AID 161).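 Also: 0% = growth of cultures given vehicle only.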 The note with it: S. cerevisiae sgs1 mgt1 strain, hits give high values; at 50.0 µM unless noted. As to the method: Growth inhibition of yeast strains with defined genetic alterations is measured as a screen for potential anti-cancer activity. Selected strains with alterations in DNA damage repair or cell cycle control were exposed to compounds and growth inhibition was measured relative to vehicle treated controls. The strain used in this assay is sgs1 mgt1
Regarding `Cc1ccc([N+](=O)[O-])cc1NS(=O)(=O)c1cc(Cl)c(Cl)cc1Cl`, the growth inhibition is 49.2%.
Take `CC1=C2CC(C)(C)/C=C\C(=O)/C(C)=C\C3=C[C@H](C)C[C@]3(O2)C1=O`: the growth inhibition is 72.8% (active).
For `CCc1cc(C)cc(O)c1`, the growth inhibition was -65.2% and -1.55%.
Regarding `Cc1nc(Nc2cccc(Cl)c2)c2cnn(-c3ccc(Cl)cc3)c2n1`, the growth inhibition is 1.1%.
For the compound `C=CCSc1cccc(C)c1`, the growth inhibition was -12.6%.
Regarding `O=C(C[n+]1ccccc1CO)c1ccc(-c2ccccc2)cc1`, the growth inhibition is 17.2%.
As to `CCOC(=O)c1c[nH]n(-c2ccccc2)c1=O`, the growth inhibition is -4.75%.
For `COc1ccc2c(c1)c(COC(C)=O)c(C)c[n+]2[O-]` the value was 42.1%; for `COc1cccc(C2SC(N)=Nc3c2c(C)nn3C(=O)c2ccccc2O)c1` (stereo not given), 33.1%.
For the compound `COC(=O)C1=CO[C@@H](OC2OC(CO)C(O)C(O)C2O)[C@H]2[C@@H]1C=C[C@@]21C=C([C@H](C)OC(=O)/C=C/c2ccc(OC3OC(CO)C(O)C(O)C3O)cc2)C(=O)O1` (stereo not given in full), the growth inhibition was -20.1%.
Consider `CCCCOC(c1ccccc1)c1ccccc1`, for which the growth inhibition was -11.8%.
The result for `O=C(O)CCCCC1CCCCC1` reads 38.8%; that for `O=C1c2ccccc2-c2c1c1ccccc1c(=O)n2-c1ccccc1`, 6%; that for `CN(C)CC1CCCCCC(CN(C)C)C1=O` (stereo not given), -1.85% and 25.9%.
Take `CCOC(=O)c1cc2ccccc2cc1N=N`: the growth inhibition was 15%.
On to `COCN1C(=N)C(C(=O)OC(C)(C)C)=C2C=C(O)C=CC21C` (stereo not given), for which the growth inhibition is -23.4%.
For the compound `N#C/C(=C/NC(N)=S)C(N)=O`, the growth inhibition was -16.4%.
Take `CN(C)c1ccc(C(c2ccc(N(C)C)cc2)c2ccc([N+](=O)[O-])cc2)cc1`: the growth inhibition was -48.3%.
The result for `CC(=O)NC(C(=O)O)C(C)C` (stereo not given) reads -4.55%.
For `COC(=O)CC1(C(=O)OC)NC(=O)c2cc(OC)c(Cl)cc2N1` (stereo not given), the growth inhibition is -7.1%.
As for `O=Cc1ccc(C=O)o1`, the growth inhibition was 28.9%.
`O=C1c2ccccc2S(=O)(=O)c2c1cccc2[N+](=O)[O-]`: the growth inhibition is 3.6%.
For `Cn1c2ccccc2c(=O)c2[nH]c3ccccc3c21` the value was 84.2% (active); for `CSc1ccc(Nc2cc(=O)[nH]c(=O)[nH]2)cc1`, 18.1%; for `CC(C)CCNc1ccccc1`, -9.85%.
In the case of `Nc1cncnc1N`, the growth inhibition was 31.9%.
Take `Cc1ccc(S(=O)(=O)c2ccccc2)cc1`: the growth inhibition was -22.5% and 23%.
As to `O=C(c1ccc(-c2ccccc2)cc1)C(O)c1ccc(-c2ccccc2)cc1` (stereo not given), the growth inhibition was 2.65%.
`OC(c1ccc(Cl)cc1)c1ccccn1` (stereo not given): the growth inhibition was -7.3%.
`C/C(=N\NS(=O)(=O)c1c(C)cc(C)cc1C)c1ccc[n+]([O-])n1`: the growth inhibition was -8.4%.
The result for `CC1=NN(c2ccccc2)C(=O)C1O` (stereo not given) reads -6.05%.
The result for `Cc1c(CCN2CCOCC2)c(N2CCOCC2)n2c(nc3ccccc32)c1C#N` reads -9.2%; that for `c1ccc(N=c2sc3ccccc3nc2Nc2ccccc2)cc1`, -34.4%.
As for `Cn1nnn(Cc2ccccc2)/c1=N/C(=S)Nc1ccccc1`, the growth inhibition is -4.05%.
The result for `COC(=O)OCCOC(=O)OC` reads -8.45%.
`Cc1cc(C)nc(NS(=O)(=O)c2ccc(Nc3c4ccccc4nc4c(C(=O)Nc5ccc(S(=O)(=O)Nc6cc(C)on6)cc5)ccc(Cl)c34)cc2)n1`: the growth inhibition was 23.1%.
`C(=N\N(c1ccccc1)c1ccccc1)/C(c1ccccc1)c1ccccc1`: the growth inhibition is 1.9%.
For `O=C1CSC(c2ccccc2Cl)N1c1n[nH]c(=S)s1` (stereo not given) the value was -9.5%.
For `COc1cc(C2c3cc4c(c(OC5OC(CO)C(O)C5O)c3CC3COC(=O)C32)OCO4)cc(OC)c1OC` (stereo not given) the value was 17.9%.
Consider `O=c1[nH]nc(Cc2ccccc2)n1CCO`, for which the growth inhibition is 18.1%.
